# Screening data: PubChem BioAssay, University of Kansas High Throughput Screening Laboratory
# mHTT CaM bind: mHTT-calmodulin interaction abrogation | P42858 | AlphaScreen His-mHTT/GST-CaM binding, luminescence | inhibition, % at 15 µM | actives 3.6% (n = 190,000);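 further: 0% = both proteins with DMSO and 100% = one protein alone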
# Pf apPOL inh: Pf-apPOL DNA polymerase inhibition; Recombinant Pf-apPOL, molecular beacon fluorescence, 1.5 h; inhibition, % at 10 µM; actives 0.25% (n = 210,000); AID 1794808
# Numbers without * were called inactive; nt = no result shown. The sample as a whole holds a higher share of hits than the screen did. No stated cut-off is given here; in the data, active means inhibition above about 50%; inactive means the rest.
SMILES,mHTT CaM bind,Pf apPOL inh
C[C@@H](c1ccccc1)N1C[C@H](COCc2ccccc2)Oc2cc(N3CC[C@@H](N(C)C)C3)ccc2S1(=O)=O,100*,-5
Cc1ccc(C)c(N2CCN(C(=O)c3ccc(-c4cccnc4)nc3)CC2)c1,64*,2
O=C(Nc1cc(F)ccc1F)N1CCn2cccc2C1Cc1ccccc1 (centres undefined),-2,-2
Cc1nccn1-c1cc(N2CCC(C(=O)NCCc3c[nH]c4ccccc34)CC2)ncn1,10,-15
Fc1ccc(CSC(=S)N2CCN(C(=S)SCc3ccc(F)cc3)CC2)cc1,nt,-11
CCN(Cc1ccccc1)S(=O)(=O)c1cc(Br)cc2c1N(C(C)=O)C(C)C2 (centres undefined),2,-4
Cc1ccc(-n2nc(C)c3c2OC(N)=C(C#N)C3c2ccccc2[N+](=O)[O-])cc1 (centres undefined),9,-3
Cn1c(Cc2ccsc2)nnc1Sc1nc2ccc(Cl)cc2s1,nt,-12
CN(Cc1ccccc1)C(=O)c1cccnc1N1CCNC(c2ccccc2)C1 (centres undefined),10,-4
O=C(Cn1nnc(-c2ccc3c(c2)OCO3)n1)Nc1ccc(F)c(F)c1,10,-2
O=C(CC1(O)C(=O)Nc2ccccc21)c1ccc(NC(=O)C2CCCCC2)cc1 (centres undefined),10,4
CCOC(=O)N1CCN(C(=O)c2ccc(C)cc2Cl)CC1,-5,-7
Cc1ccc(N2NC(=O)/C(=C\c3ccc(Cl)c([N+](=O)[O-])c3)C2=O)cc1C,96*,-3
O=C(NCC(=O)N1CCCc2ccccc21)c1ccncc1,4,0
Cc1ccc(O)c(N=Cc2ccc(Cl)c([N+](=O)[O-])c2)c1,23,0
Cc1ccc(C=C2Oc3c(ccc4c3CN(Cc3ccccn3)CO4)C2=O)o1,100*,4
O=C1/C(=C/c2cc(Br)cc([N+](=O)[O-])c2O)Sc2ccccc21,45,20
Cc1ccc(C)c(NCc2ccccn2)c1,4,-7
O=C(COc1ccccc1F)Nc1nnc(C2CCCCC2)o1,63*,-10
CCOc1ccccc1NC(=O)CC1Nc2cc(C)c(C)cc2NC1=O (centres undefined),21,5
COC(=O)N1C/C=C\C(c2ccc(OC)cc2)N(Cc2ccc(F)cc2)C(=O)C1 (centres undefined),26,-2
O=C(C(c1ccccc1)c1ccccc1)N1CCN(c2ccc([N+](=O)[O-])cc2)CC1,3,-8
O=C(c1ccc(SCCN2CCCCC2)nc1)N1CCCCC1,1,-2
CCCC(=O)NC(c1cccs1)c1ccc2cccnc2c1O (centres undefined),100*,-1
COc1ccc2c(c1)NC(C)(C)C=C2C,18,nt
SMILES,mHTT CaM bind,Pf apPOL inh
CCN(C(=O)CCS(=O)(=O)c1ccc(C)cc1)c1ccc2c(c1)OCO2,8,-5
CCN(CC)C(=O)c1cc2c(n1C)CCN(Cc1cccc(C)c1)C2,50,-7
COc1cc(Nc2ncc3c(n2)CCN(Cc2cccc(OC)c2OC)C3)cc(OC)c1,30,-6
Cc1ccc(Nc2nccc(C3CCCN(C(=O)Cc4cccs4)C3)n2)cc1 (centres undefined),63*,-5
CCc1ccc(CNC(=O)C2CCc3sc(C(=O)N4CCOCC4)cc3C2)cc1 (centres undefined),6,-19
O=c1c(CN2CCN(C/C=C/c3ccccc3)CC2)coc2ccccc12,7,-5
COc1cc([N+](=O)[O-])cc(C=Nc2cc(C(C)(C)C)cc(Cl)c2O)c1O,10,-2
COc1cc(/C=C/C(=O)Nc2ccc3nc(N4CCN(C)CC4)cc(C)c3c2)cc(OC)c1OC,21,-4
COc1ccc(N2CCN(CC(O)COc3c(OC)cccc3OC)CC2)cc1 (centres undefined),7,-6
C=CCNc1nc(-c2ccc(F)cc2F)cs1,-10,3
COc1cc(S(N)(=O)=O)c(OC)cc1Cl,-11,nt
COc1ccc(/C=C(\C#N)c2[nH]nc(N)c2C#N)cc1OC,20,-4
COc1ccc(S(=O)(=O)n2nnc3ccccc32)c(C)c1,-2,19
Cc1cccc(NC(=O)c2ccc(Cl)cc2N)n1,nt,0
CN(CC#CC(C)(C)O)Cc1ccccc1,-4,-3
COc1cc(C)c(C)cc1S(=O)(=O)NCCCc1ccc(N(C)C)cc1,57*,-8
COc1ccc(-c2c(C#N)c(N)nc(SCC(=O)c3ccc(O)c(O)c3)c2C#N)cc1,99*,-6
O=C1CCCC(=O)N1c1ccc(N2CCc3ccccc3C2)c([N+](=O)[O-])c1,37,-17
Cc1oc(C2CCN(S(=O)(=O)c3cccc(Cl)c3)CC2)nc1C(=O)N(C)C,-6,-2
Clc1ccc(N2Cc3ccccc3C2)cc1Cl,87*,-2
COc1ccc(S(=O)(=O)NCCc2ccc(N3CCCC3)cc2)cc1OC,54*,0
c1ccc(Cn2cnnc2C2CCCN(Cc3ccccn3)C2)cc1 (centres undefined),94*,-26
CC(C)c1nnc2n1CCN(C(=O)c1ccc(Cl)s1)C2,-1,-3
Cc1cc(C)cc(OCC(=O)n2nc(C)cc2C)c1,-17,2
CC(=O)c1c(C)oc2c1c1c(c3ccccc32)OCN(C2CCCCC2)C1,6,1
SMILES,mHTT CaM bind,Pf apPOL inh
COc1cc(/C=C2\C(=O)NN(c3cccc(Br)c3)C2=O)cc(Cl)c1OC(C)C,84*,-4
CCOc1ccc(-c2nnc(Nc3ccc(OC)c(C(N)=O)c3)c3ccccc23)cc1,65*,-2
COC(CNC(=O)c1cnn2c(C)c(Cc3cc(C)ccc3C)c(C)nc12)OC,61*,-10
COc1ccc(OCC2c3cc(OC)c(OC)cc3CCN2C(=O)c2cccc(OC)c2)cc1 (centres undefined),4,-2
COc1nn(C)cc1C(=O)N1CCC(c2nnc(-c3ccco3)o2)CC1,-19,-8
CCOc1nc(N=C(N)N)nc2c(C)cccc12,65*,3
O=C(NCc1ccccn1)c1ccccc1C(=O)c1cc(C(F)(F)F)cc(C(F)(F)F)c1,nt,5
CC1=NN(S(=O)(=O)c2cnn(C)c2)C(O)(C(F)(F)F)C1 (centres undefined),-7,nt
COc1ccc(CNC(=O)c2cc3c(n2C)CCN(Cc2ccc(F)cc2)C3)cc1OC,76*,-5
O=C(c1ccc2ncccc2c1)N1CCC(Nc2cccnc2)C1 (centres undefined),2,-3
Cc1ccc(C2=NC(=O)/C(=C/c3sccc3C)S2)cc1,53*,4
COc1cc(CN2CCN(c3ccc(C(C)=O)cc3)CC2)cc(I)c1O,55*,-2
CC(=O)c1ccc(NC(=O)c2csc3c2CCCC3)cc1,-8,2
O=C(c1ccccc1F)N1CCN(C2=NN=C(c3ccccc3)CS2)CC1,92*,-7
O=[N+]([O-])c1ccccc1C=Nc1ccc2nc(-c3ccccc3)[nH]c2c1,32,-10
Cn1cc(C(c2ccco2)c2cn(C)c3ccccc23)c2ccccc21,58*,5
COc1ccc(OC)c(/C=C2\C=C(c3cc(OC)ccc3OC)OC2=O)c1,12,-8
COc1ccccc1C1CC(c2ccc(Cl)cc2)Nc2ncnn21 (centres undefined),54*,-3
